This note sets out measurements from PubChem BioAssay (NCI).

Each structure is given as a SMILES string. About 79,000 compounds went through this panel and 15% of them were active in at least one assay; those are over-represented in the sample as a whole. A number with no mark means an inactive call. Activity calls are given as the source filed them. Cut-off read from the data, not from the text of the source: active = growth inhibition above about 70%; inactive = the rest.

Assay [1] is described as follows: NCI Yeast Anticancer Drug Screen. Data for the rad50 strain (AID 155).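 Note: 0% = growth of vehicle-only cultures of the same strain.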 The note with it: S. cerevisiae rad50 strain growth inhibition, active compounds read high. In short, it runs like this: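 Growth of the mutant yeast was measured after compound exposure and referenced to vehicle-treated cultures.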
Assay [2] can be described thus: NCI Yeast Anticancer Drug Screen. Data for the mec2-1 strain (AID 157). The note with it: S. cerevisiae mec2-1 strain, active compounds read high. In short, it runs like this: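 Mutant yeast (mec2-1) grown with compound; growth inhibition relative to vehicle control reported.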
Assay [3] can be described thus: NCI Yeast Anticancer Drug Screen. Data for the sgs1 mgt1 strain (AID 161).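 Note: 0% = growth of cultures given vehicle only.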 Particulars: S. cerevisiae sgs1 mgt1 strain, active compounds read high. Put shortly: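 Percent growth inhibition was derived by comparing compound-exposed mutant yeast with vehicle-exposed cultures. The strain carries alterations in DNA damage repair.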
Assay [4] is described as follows: NCI Yeast Anticancer Drug Screen. Data for the cln2 rad14 strain (AID 165).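 Note: 0% = growth equal to vehicle treated cultures.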 Particulars: S. cerevisiae cln2 rad14 strain, active compounds read high. In short, it runs like this:
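Readout is yeast growth inhibition versus vehicle-treated controls, using a strain with cln2 and rad14 alterations exposed to compound.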

A short description of assay [5]: NCI Yeast Anticancer Drug Screen. Data for the bub3 strain (AID 167). The note with it: S. cerevisiae bub3 mutant strain, active compounds read high. Put shortly:
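Whole-cell yeast assay. The mutant strain was incubated with compounds, and growth inhibition was determined by comparison with vehicle-treated cells.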

Assay [6] is described as follows: NCI Yeast Anticancer Drug Screen. Data for the mlh1 rad18 strain (AID 175). Particulars: S. cerevisiae mlh1 rad18 strain growth inhibition, active compounds read high. Put shortly: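 Genetically defined yeast (DNA repair-deficient) exposed to compounds; growth inhibition determined relative to vehicle.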
Setting [7] is: at 5.0 µM (retest, dose inferred, filed as 0.5).
[8] abbreviates: at 50.0 µM (retest, dose inferred, filed as 5.0).

Consider `CCC1CCC2=C(C1)C(=O)c1ccccc1C2=O` (stereo not given), for which the growth inhibition in assay [1] (setting [7]) is 6%; in assay [1] (setting [8]), 91% (active); in assay [1] (at 50.0 µM), 3.4%; in assay [2] (setting [7]), 7%; in assay [2] (setting [8]) it was 92% (active); in assay [2] (at 50.0 µM), 49.5%. Also, the growth inhibition was 11% in assay [3] (setting [7]); 96% (active) in assay [3] (setting [8]); 45% in assay [3] (at 50.0 µM); 11% in assay [4] (setting [7]); 71% (active) in assay [4] (setting [8]); 49.3% in assay [4] (at 50.0 µM). The growth inhibition is 9% in assay [5] (setting [7]); 94% (active) in assay [5] (setting [8]); 95.9% (active) in assay [5] (at 50.0 µM); 6% in assay [6] (setting [7]); 97% (active) in assay [6] (setting [8]); 51.5% in assay [6] (at 50.0 µM).
Consider `COC(=O)/C=C(\C)Nc1ccc(Cc2ccc(Br)cc2)cc1`, for which the growth inhibition in assay [1] (setting [7]) was -4%; in assay [1] (setting [8]) it was 98% (active); in assay [1] (at 50.0 µM), 97.5% (active); in assay [2] (setting [7]), -13%; in assay [2] (setting [8]), 99% (active); in assay [2] (at 50.0 µM) it was 96.8% (active). The growth inhibition in assay [3] (setting [7]) is -8%; in assay [3] (setting [8]), 99% (active); in assay [3] (at 50.0 µM) it was 97.8% (active); in assay [4] (setting [7]), 0%; in assay [4] (setting [8]), 99% (active); in assay [4] (at 50.0 µM), 92.9% (active). Also, the growth inhibition in assay [5] (setting [7]) is -5%; in assay [5] (setting [8]), 98% (active); in assay [5] (at 50.0 µM), 94% (active); in assay [6] (setting [7]) it was -4%; in assay [6] (setting [8]), 99% (active); in assay [6] (at 50.0 µM), 98% (active).
As for `COc1ccc(C(c2ccccc2C(=O)O)c2ccc(OC)c3ccccc23)c2ccccc12`, the growth inhibition was 47% in assay [1] (setting [7]); 94% (active) in assay [1] (setting [8]); 59.6% in assay [1] (at 50.0 µM); 70% (active) in assay [2] (setting [7]); 96% (active) in assay [2] (setting [8]); 88.8% (active) in assay [2] (at 50.0 µM). In addition, the growth inhibition was 97% (active) in assay [3] (setting [7]); 96% (active) in assay [3] (setting [8]); 87.8% (active) in assay [3] (at 50.0 µM); 96% (active) in assay [4] (setting [7]); 95% (active) in assay [4] (setting [8]); 89% (active) in assay [4] (at 50.0 µM). Also, the growth inhibition is 94% (active) in assay [5] (setting [7]); 95% (active) in assay [5] (setting [8]); 89.8% (active) in assay [5] (at 50.0 µM); 97% (active) in assay [6] (setting [7]); 96% (active) in assay [6] (setting [8]); 88.7% (active) in assay [6] (at 50.0 µM).
For the compound `CN(C)c1ccc(/C=N/c2nc(-c3ccccc3)cs2)cc1`, the growth inhibition is 9% in assay [1] (setting [7]); 90% (active) in assay [1] (setting [8]); 94.9% (active) in assay [1] (at 50.0 µM); 7% in assay [2] (setting [7]); 96% (active) in assay [2] (setting [8]); 98.4% (active) in assay [2] (at 50.0 µM). Moreover, the growth inhibition is 5% in assay [3] (setting [7]); 92% (active) in assay [3] (setting [8]); 98% (active) in assay [3] (at 50.0 µM); 2% in assay [4] (setting [7]); 89% (active) in assay [4] (setting [8]); 97.2% (active) in assay [4] (at 50.0 µM). In addition, the growth inhibition in assay [5] (setting [7]) was 1%; in assay [5] (setting [8]) it was 93% (active); in assay [5] (at 50.0 µM) it was 93.2% (active); in assay [6] (setting [7]), 23%; in assay [6] (setting [8]) it was 95% (active); in assay [6] (at 50.0 µM), 97.8% (active).
As to `COc1cc(C2C(Cl)C(=O)N2NC(=O)c2ccccc2O)cc(OC)c1OC` (stereo not given), the growth inhibition in assay [1] (setting [7]) was -8%; in assay [1] (setting [8]) it was 77% (active); in assay [1] (at 50.0 µM) it was 76.3% (active); in assay [2] (setting [7]), -10%; in assay [2] (setting [8]) it was 70% (active); in assay [2] (at 50.0 µM) it was 70.5% (active). For the same compound, the growth inhibition in assay [3] (setting [7]) was 1%; in assay [3] (setting [8]), 81% (active); in assay [3] (at 50.0 µM), 78.8% (active); in assay [4] (setting [7]) it was -2%; in assay [4] (setting [8]) it was 40%; in assay [4] (at 50.0 µM), 35.2%. Further, the growth inhibition in assay [5] (setting [7]) was -11%; in assay [5] (setting [8]), 48%; in assay [5] (at 50.0 µM), 80.8% (active); in assay [6] (setting [7]), 6%; in assay [6] (setting [8]), 87% (active); in assay [6] (at 50.0 µM), 78.8% (active).
As for `O=C(CCCO)N/N=C\c1ccc([N+](=O)[O-])s1`, the growth inhibition in assay [1] (setting [7]) was 5%; in assay [1] (setting [8]), 31%; in assay [1] (at 50.0 µM) it was 18.8%; in assay [2] (setting [7]), -7%; in assay [2] (setting [8]), 23%; in assay [2] (at 50.0 µM), -3.55%. For the same compound, the growth inhibition in assay [3] (setting [7]) was 8%; in assay [3] (setting [8]), 39%; in assay [3] (at 50.0 µM), 31.8%; in assay [4] (setting [7]), -2%; in assay [4] (setting [8]), 20%; in assay [4] (at 50.0 µM), 72.2% (active). For the same compound, the growth inhibition was -1% in assay [5] (setting [7]); 17% in assay [5] (setting [8]); 5.5% in assay [5] (at 50.0 µM); 12% in assay [6] (setting [7]); 74% (active) in assay [6] (setting [8]); 62.2% in assay [6] (at 50.0 µM).
Turning to `CCCc1cc2c(cc1COc1ccccc1C(=O)O)OCO2`, the growth inhibition in assay [1] (setting [7]) is -1%; in assay [1] (setting [8]), 49%; in assay [1] (at 50.0 µM), 56.4%; in assay [2] (setting [7]) it was -4%; in assay [2] (setting [8]) it was 52%; in assay [2] (at 50.0 µM), 59.8%. For the same compound, the growth inhibition is -7% in assay [3] (setting [7]); 25% in assay [3] (setting [8]); 38.4% in assay [3] (at 50.0 µM); -2% in assay [4] (setting [7]); 51% in assay [4] (setting [8]); 33.4% in assay [4] (at 50.0 µM). Besides, the growth inhibition in assay [5] (setting [7]) was -6%; in assay [5] (setting [8]), 31%; in assay [5] (at 50.0 µM), 25.4%; in assay [6] (setting [7]) it was -2%; in assay [6] (setting [8]), 58%; in assay [6] (at 50.0 µM), 61.4%.
Turning to `CC(C)C(=O)/C=C/c1c(Cl)cccc1Cl`, the growth inhibition in assay [1] (setting [7]) was 22%; in assay [1] (setting [8]) it was 26%; in assay [1] (at 50.0 µM) it was 26.6%; in assay [2] (setting [7]), 14%; in assay [2] (setting [8]), 22%; in assay [2] (at 50.0 µM), 41.9%. Also, the growth inhibition in assay [3] (setting [7]) is 11%; in assay [3] (setting [8]), 20%; in assay [3] (at 50.0 µM), 48.4%; in assay [4] (setting [7]), 16%; in assay [4] (setting [8]), 28%; in assay [4] (at 50.0 µM), 46%. Besides, the growth inhibition is 22% in assay [5] (setting [7]); 18% in assay [5] (setting [8]); 54.9% in assay [5] (at 50.0 µM); 19% in assay [6] (setting [7]); 21% in assay [6] (setting [8]); 43.6% in assay [6] (at 50.0 µM).
On to `CCCCN(CCCC)CCNc1ccc(NS(=O)(=O)c2ccccc2)c2sc3ccccc3c(=O)c12`, for which the growth inhibition was 43% in assay [1] (setting [7]); 96% (active) in assay [1] (setting [8]); 96.8% (active) in assay [1] (at 50.0 µM); 21% in assay [2] (setting [7]); 95% (active) in assay [2] (setting [8]); 97.8% (active) in assay [2] (at 50.0 µM). Also, the growth inhibition in assay [3] (setting [7]) was 54%; in assay [3] (setting [8]), 96% (active); in assay [3] (at 50.0 µM) it was 98.2% (active); in assay [4] (setting [7]), 31%; in assay [4] (setting [8]), 96% (active); in assay [4] (at 50.0 µM), 93.3% (active). Besides, the growth inhibition is 32% in assay [5] (setting [7]); 94% (active) in assay [5] (setting [8]); 96.4% (active) in assay [5] (at 50.0 µM); 96% (active) in assay [6] (setting [7]); 94% (active) in assay [6] (setting [8]); 95.3% (active) in assay [6] (at 50.0 µM).
For the compound `NC(=S)N/N=C1\NC(=O)/C(=C/c2ccc3c(c2)OCO3)S1`, the growth inhibition in assay [1] (setting [7]) is 16%; in assay [1] (setting [8]), 12%; in assay [1] (at 50.0 µM) it was -45.6%; in assay [2] (setting [7]) it was 15%; in assay [2] (setting [8]), 20%; in assay [2] (at 50.0 µM) it was -40.6%. Besides, the growth inhibition is 13% in assay [3] (setting [7]); 13% in assay [3] (setting [8]); -13.3% in assay [3] (at 50.0 µM); 16% in assay [4] (setting [7]); 11% in assay [4] (setting [8]); -13.9% in assay [4] (at 50.0 µM). Moreover, the growth inhibition was 9% in assay [5] (setting [7]); 31% in assay [5] (setting [8]); 0.7% in assay [5] (at 50.0 µM); 14% in assay [6] (setting [7]); 18% in assay [6] (setting [8]); -14% in assay [6] (at 50.0 µM).
